Several values for one entry are separate records, joined by “and”; a condition that tells them apart may be missing. Identical values can stand only once. Compounds without any hit were thinned out: in the full panel of roughly 83,000, 20% have a hit.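 Testing used 96-well plates and a 48-hour single-concentration exposure. Example: -40 means 40% of the starting cells died.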 Activity calls are given as the source filed them.

For one test, the system named is MDA-MB-435 melanoma. The test is described as follows: NCI-60 one-dose screen, 48 h (100 = growth as untreated, 0 = no growth, -100 = all killed). As to conditions: 10 µM. On the procedure:
Growth inhibition of the MDA-MB-435 human Melanoma tumor cell line is measured as a screen for anti-cancer activity. Cells are grown in 96 well plates and exposed to the test compound for 48 hours. Compounds are tested at a single concentration, which is 10^-5 M for most compounds. The reported endpoint is percent growth (GI% or GIPRCNT), where numbers from 0 - 100% represent growth inhibition, and numbers from -100% - 0 represent cell death. For example, a value of 40 represents 60% growth inhibition. A value of 0 means no net growth occurred over the course of the experiment. A value of -40 indicates 40% of cells at the beginning of the experiment died by the end of the experiment. A value of -100 means all cells are dead at the end of the experiment.
NCI-60 Human Tumor Cell Lines Screen was performed using the standard one-dose NCI protocol, which is described in more detail at https://dtp.cancer.gov/discovery_development/nci-60/default.htm.
Compounds with GIPRCNT values below 10 were considered active. Activity score was based on GIPRCNT using the following formula: […]
Score is 0 for GIPRCNT values of 100 or above, 50 for GIPRCNT values of 0, and 100 for GIPRCNT values of -100.
For the compound `S=C(SSC(=S)N1CCCCC1)N1CCCCC1`, the growth was 99.3% (inactive).

Staying with this test, now noted: 10 µM unless noted.
As for `CCC1(O)CC(OC2CC(N(C)C)C(OC3CC4OC5CC(=O)C(C)OC5OC4C(C)O3)C(C)O2)c2c(cc3c(c2O)C(=O)c2c(O)ccc(O)c2C3=O)C1C(=O)OC` (stereo not given), the growth is -94.1% (active).

As to `CC[C@@]1(O)C[C@H](OC2CC(N(C)C)C(O)C(C)O2)c2c(O)c3c(c(O)c2[C@H]1OC1CC(N(C)C)C(O)C(C)O1)C(=O)c1cccc(O)c1C3=O` (stereo not given in full), the growth is -86% (active).

Consider `COc1ccccc1/C=C(/C)[N+](=O)[O-]`, for which the growth is 79.2% (inactive) and 105% (inactive).

Consider `COC1CC(CC2CCC(C)C(C(C)C(=O)O)O2)OC2(OC(C)(C3CCC(C)(C4OC(C5OC(O)(CO)C(C)CC5C)CC4C)O3)CC2C)C1C` (stereo not given), for which the growth is -91.7% (active).

`Cc1cc(N=Nc2ccccc2C)ccc1N`: the growth is 82.9% (inactive).

Regarding `CCC(=O)OC1CCn2c1nc1c2C(=O)C(C)=C(N2CC2)C1=O` (stereo not given), the growth was -83.6% (active).

For the compound `CCOC(=O)C(NC(=O)C(Cc1ccc(N(CCCl)CCCl)cc1)NC(C)=O)C(C)C` (stereo not given), the growth is 101% (inactive).

`CC[n+]1c(-c2ccccc2)c2cc(N)ccc2c2ccc(N)cc21`: the growth is -36% (active).

In the case of `COc1cccc2c1cc([N+](=O)[O-])c1c(C(=O)O)cc3c(c12)OCO3`, the growth was 93.1% (inactive) and 100% (inactive).

With `CC1=C2C(=O)[C@H]3[C@@H](CC=C4C[C@@H](O)CC[C@@]43C)[C@@H]2CC[C@]12O[C@@H]1C[C@H](C)CN[C@H]1[C@H]2C`, the growth was 98.2% (inactive).

For `NCCc1ccc(OCc2ccccc2)c(OCc2ccccc2)c1`, the growth was 88.1% (inactive).

For the compound `CC(=O)O[C@H]1C[C@@H]2OC3C=C(C)CCC3(C)[C@@]1(C)[C@@]21CO1` (stereo not given in full), the growth was -21.1% (active) and -27.5% (active).

On to `Cc1ccc(C(=O)OC(C(=O)O)C(OC(=O)c2ccc(C)cc2)C(=O)O)cc1` (stereo not given) (tested in a mixture with another compound), for which the growth was 51.3% (inactive).

As for `CC1=C(CO)C2=C(C)C3(CC3)[C@@](C)(O)C(=O)C2=C1`, the growth was 10.7% (inactive).

Turning to `Cc1c(N)nc([C@H](CC(N)=O)NC[C@H](N)C(N)=O)nc1C(=O)N[C@H](C(=O)N[C@H](C)[C@@H](O)[C@H](C)C(=O)N[C@H](C(=O)NCCc1nc(-c2nc(C(=O)NCCC[S+](C)C)cs2)cs1)[C@@H](C)O)C(OC1OC(CO)C(O)C(O)C1OC1OC(CO)C(O)C(OC(N)=O)C1O)c1cnc[nH]1` (stereo not given in full), the growth was 85.1% [2.5 µM] (inactive).

Turning to `Oc1cccc2cccnc12`, the growth was 101% (inactive) and 110% (inactive) and 119% (inactive).

On to `CC[C@@]1(O)C[C@H](OC2CC(N(C)C)C(OC3CC(O)C(OC4CCC(=O)C(C)O4)C(C)O3)C(C)O2)c2c(cc3c(c2O)C(=O)c2c(O)ccc(O)c2C3=O)[C@H]1C(=O)OC` (stereo not given in full), for which the growth was -2.5% (active).

In the case of `COC1=C(C)C(=O)C2=C(C1=O)C(CO)N1C(C#N)C3CC4C(C1C2N1CCOC41)N3C` (stereo not given), the growth is -64.2% (active).

`CC[C@@]1(O)C(=O)OCc2c1cc1n(c2=O)Cc2cc3ccccc3nc2-1`: the growth is -81.5% (active).

Take `COc1ccc(OC)c(/C=C/[N+](=O)[O-])c1`: the growth is 7.04% (active).

For the compound `C[C@H]1CCC/C=C/[C@@H]2C[C@H](O)C[C@H]2[C@H](O)/C=C/C(=O)O1`, the growth is 0.489% (active).

Turning to `C[C@]12CC[C@H](O)CC1=CC[C@@H]1[C@@H]2CC[C@]2(C)C(=O)CC[C@@H]12`, the growth was 90.3% (inactive).

In the case of `CN1CCN(c2ccc([N+](=O)[O-])c3no[n+]([O-])c23)CC1`, the growth was -82.2% (active).

With `Oc1cc[c]([Hg][Cl])cc1`, the growth is 96% (inactive).

As for `CC[C@](O)(C(=O)O)c1cc2n(c(=O)c1CO)Cc1cc3ccccc3nc1-2`, the growth is -81% (active).

On to `CCCCCCCCCCCC1CCCC(C)N1` (stereo not given), for which the growth is 71.8% (inactive).

With `O=C1c2ccccc2C(=O)C(Cl)C1Cl` (stereo not given), the growth was 95.9% (inactive).

Consider `CO[C@H](/C(C)=C/C=C/C(C)=C/c1coc(C)n1)[C@H](C)[C@H]1C[C@@H](O)[C@@]2(C)O[C@H]2/C=C/[C@@H](C)[C@@H]2C[C@@H](CC(=O)O2)C[C@H]2O[C@@H]2C(=O)O1`, for which the growth is -59.2% (active).

Still in this test, the particulars now being: 100 µM.
Turning to `S=C(SSC(=S)N1CCCCC1)N1CCCCC1`, the growth was -30.9% (active).
